Compounds with a hit are over-represented: about 2.7% of the library has one in this group of screens.
Nrf2 block = Nrf2 pathway inhibition. A549 ARE-Fluc reporter, luciferase luminescence, 18-24 h. 2.1% of 360,000 active. Potency, µM (highest dose often 46 µM), for the others: at the top dose activity change, negative = inhibition, most hits filed as inhibitors; also: potency is read from the fitted curve at half-maximal effect; % is scaled to controls: 0 for no effect and ±100 for the full control effect; nearly all actives have a fitted effect of over 60% in size
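Quantitative HTS in A549 cells stably bearing an antioxidant response element-firefly luciferase construct. Inhibition of Nrf2-driven transcription was scored by luminescence after 18-24 h of compound exposure at 37 °C.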
LDHA block = blocks human lactate dehydrogenase A. P00338. purified LDHA, NADH/diaphorase-resazurin fluorescence; stronger effect = lower value. activity change, % (values are at about 110 or 230 µM). 0.15% of 480,000 active. AID 1347041; in the data active = activity change below about -30%; inconclusive = mostly about -25% to -30%;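 also: plate controls were DMSO wells for no effect and wells without enzyme for full effect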
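Human LDH5 (2 nM) was incubated with 0.06 mM NADH and 0.2 mM pyruvate for 5 min at room temperature in Tris pH 7.4. Remaining NADH was coupled through diaphorase/resazurin, and resorufin fluorescence was read at 0 and 20 min.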
Nrf2 activator = Nrf2 pathway activation | AREc32 ARE-luciferase reporter (MCF7-derived line), luminescence, 24 h | 0.31% of 410,000 active | Potency, µM (series often up to 46.1 µM), without a hit: at the top dose activation, actives largely listed as activators; also: potency is read from the fitted curve at half-maximal effect; % of control where 0% means no effect; nearly all actives have a fitted effect of over 65% in size
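ARE activation measured as luciferase luminescence (Steady-Glo, 30 min RT) in AREc32_Fluc cells after 24 hr compound exposure at 37 deg C, 5% CO2; cells seeded overnight at 1000/well in OPTI-MEM, 5% FBS.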
IDH1 R132H inh = human IDH1 R132H inhibition; 0.093% of 390,000 active; Potency, µM (titrated, usually from 76.6 µM), without a hit: at the highest dose activity change, negative = inhibition, actives largely listed as inhibitors; IDH1-R132H enzyme, NADPH consumption, diaphorase/resazurin fluorescence; AID 602179; also: potency is read from the fitted curve at half-maximal effect; % is scaled to controls: 0 for no effect and ±100 for the full control effect; nearly all actives have a fitted effect of over 65% in size
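IDH1-R132H (0.5 ug/mL) preincubated 30 min with compound, then NADPH (0.016 mM) and alpha-KG (2 mM) added; 80 min at RT, pH 7.5. Remaining NADPH coupled via diaphorase/resazurin to fluorescence (540/590 nm); concentration-response curves normalized to no-enzyme control.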
A549 tox = A549 cytotoxicity, counter-screen for Nrf2 inhibitors; A549 ARE-Fluc cells, CellTiter-Fluor viability, 18-24 h; Potency, µM (top dose mostly 46 µM), without a hit: at the top dose activity change, negative = cytotoxicity, most hits filed as inhibitors; 0.16% of 390,000 active; AID 504648; also: potency is read from the fitted curve at half-maximal effect; % is scaled to controls: 0 for no effect and ±100 for the full control effect
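A549 ARE-Fluc cells in 5% FBS OPTI-MEM, 5000 cells/well, rested 2 h then exposed to compounds in concentration-response for 18-24 h at 37 °C. Viability by CellTiter-Fluor fluorescence (Ex 405/Em 525) after 30 min; luciferase luminescence (BugLite, 15 min, RT) read afterwards.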
ALOX12 inh = blocks human arachidonate 12S-lipoxygenase; purified 12hLO, xylenol orange hydroperoxide absorbance; AID 1671190; Potency, µM (series often up to 108 µM), for the others: at the top dose activity change, negative = inhibition, actives largely listed as inhibitors; P18054; 1.1% of 580,000 active; also: potency is read from the fitted curve at half-maximal effect; % is scaled to controls: 0 for no effect and ±100 for the full control effect
Target sequence (P18054 whole entry, looked up): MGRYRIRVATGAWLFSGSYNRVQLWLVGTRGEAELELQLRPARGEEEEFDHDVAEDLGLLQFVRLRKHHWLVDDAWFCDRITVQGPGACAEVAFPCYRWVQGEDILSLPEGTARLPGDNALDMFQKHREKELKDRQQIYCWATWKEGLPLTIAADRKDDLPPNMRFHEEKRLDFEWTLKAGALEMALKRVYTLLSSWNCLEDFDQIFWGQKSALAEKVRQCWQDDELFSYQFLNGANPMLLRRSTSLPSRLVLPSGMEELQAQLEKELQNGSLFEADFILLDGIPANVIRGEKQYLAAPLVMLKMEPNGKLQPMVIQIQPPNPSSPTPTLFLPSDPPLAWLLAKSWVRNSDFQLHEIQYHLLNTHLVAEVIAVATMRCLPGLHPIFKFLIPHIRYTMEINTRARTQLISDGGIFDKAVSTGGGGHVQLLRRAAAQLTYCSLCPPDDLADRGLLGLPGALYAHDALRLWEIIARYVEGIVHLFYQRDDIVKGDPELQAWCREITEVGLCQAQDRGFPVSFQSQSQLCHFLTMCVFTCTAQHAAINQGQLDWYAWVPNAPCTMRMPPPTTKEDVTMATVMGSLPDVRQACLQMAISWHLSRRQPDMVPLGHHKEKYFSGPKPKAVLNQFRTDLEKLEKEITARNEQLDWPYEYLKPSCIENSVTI
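Purified human 12hLO at 150 nM in 25 mM Hepes, 0.01% Triton X-100, pH 7.0, preincubated 15 min at room temperature with compound. Reaction started with 40 uM arachidonic acid, 30 min at room temperature. Hydroperoxide measured by Fe-xylenol orange, 573/405 nm absorbance ratio.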
* marks the source's active call; other numbers are inactive results; [ ] = remark or other dose. Unless noted, calls follow the shape of the dose curve; as a rule, active = well fitted curve in the direction sought with a large enough effect; inconclusive = small, poorly fitted or top-dose-only effect, or another doubt; inactive = no such curve, though single readings can be large; an effect the other way counts as inactive or inconclusive.

For Cc1ccc(C(C)C)cc1NC(=O)Nc1ccc([N+](=O)[O-])cc1 the results were Nrf2 block 20.6µM*, LDHA block -1.0, Nrf2 activator -0.7%, IDH1 R132H inh -1.9%, A549 tox inconclusive and ALOX12 inh inconclusive.
`COc1cc(C(=O)Nc2nc(C)c(C(=O)N(C)C)s2)cc(OC)c1OC` gave LDHA block -1.1 and ALOX12 inh inconclusive.
For CC(=O)Nc1c(-c2ccccc2)c(C)nn1-c1ccc(C(=O)N2CCN(C)CC2)cc1 the results were LDHA block -2.6 and ALOX12 inh 1.0%.
`CCc1ccc(NC(=O)CSc2nc3n[nH]c(C)c3c(=N)n2-c2ccc(C)cc2)cc1` gave LDHA block -5.0, Nrf2 activator 4.2%, IDH1 R132H inh 13.1%, A549 tox -13.6% and ALOX12 inh -0.1%.
Nc1nc(-c2ccco2)nn1C(=O)c1ccccc1 was read as Nrf2 block -14.3%, LDHA block 2.4, Nrf2 activator 0.4%, IDH1 R132H inh 1.9%, A549 tox -7.0% and ALOX12 inh -5.4%.
Cc1ccc2c(=O)c(-c3nc(-c4cccc(F)c4)no3)cn(CC(=O)NCc3ccco3)c2n1 was read as LDHA block 1.1 and ALOX12 inh 10µM*.
For Cc1ccc(-c2nnc(N3CCN(C(=O)COc4ccccc4)CC3)c3ccccc23)cc1 the results were Nrf2 block 18.4µM*, LDHA block -7.6, Nrf2 activator 3.2%, IDH1 R132H inh -2.7%, A549 tox inconclusive and ALOX12 inh -21.5%.
For CCOc1ccc(C=Nc2ccc(N(C)C)cc2)cc1 the results were LDHA block 26.5 and ALOX12 inh 31.6µM*.
Screening CCc1ccc(C(C)NC(=S)NCc2ccc(F)cc2)cc1 (stereo not given) returned Nrf2 block -24.5%, LDHA block -1.0, Nrf2 activator -0.4%, IDH1 R132H inh -14.3%, A549 tox 3.3% and ALOX12 inh 44.7µM*.
`CCOC(=O)c1c(C)nc(-c2ccccc2)nc1N` gave Nrf2 block inconclusive, LDHA block -3.1, Nrf2 activator 12.6µM*, IDH1 R132H inh 5.8%, A549 tox -14.9% and ALOX12 inh 0.9%.
Screening COCCNC(=O)c1cc2sc3ccccc3c2s1 returned Nrf2 block inconclusive, LDHA block 0.0, Nrf2 activator 6.6%, IDH1 R132H inh 3.9%, A549 tox 2.6% and ALOX12 inh 7.3%.
For COC(=O)c1sc2ncccc2c1OCc1c(Cl)cccc1Cl the results were Nrf2 block -12.9%, LDHA block -0.1, Nrf2 activator 3.8%, IDH1 R132H inh 1.0%, A549 tox 6.8% and ALOX12 inh 39.8µM*.
For COc1ccc(CCNC(=S)NC(=O)c2cccc([N+](=O)[O-])c2)cc1OC the results were Nrf2 block -27.9%, LDHA block -0.5, Nrf2 activator 0.3%, IDH1 R132H inh 10.3%, A549 tox -6.8% and ALOX12 inh 35.5µM*.
`C#CCOc1ccc(/C=C2/C(=O)ON=C2C)cc1Br` gave Nrf2 block -10.1%, LDHA block -5.2, Nrf2 activator 4.6%, IDH1 R132H inh -2.6%, A549 tox 3.4% and ALOX12 inh 9.6%.
Nc1ccc2c(c1)Cc1cc(Cl)c(Cl)cc1-2 was read as Nrf2 block inconclusive, LDHA block 0.7, Nrf2 activator 2.9%, IDH1 R132H inh 7.1%, A549 tox -2.2% and ALOX12 inh -8.4%.
CN1C[C@H](C(=O)Nc2cccc(F)c2)C[C@H]1c1cccc(C(F)(F)F)c1 was read as ALOX12 inh 20µM*.
Screening Cc1ccc(NC(=O)/C(C#N)=C/c2cc(C)n(-c3ccc(N4CCOCC4)c([N+](=O)[O-])c3)c2C)c(C)c1 returned Nrf2 block inconclusive, LDHA block -8.1, Nrf2 activator -0.5%, IDH1 R132H inh 2.1%, A549 tox -14.9% and ALOX12 inh -11.0%.
`COc1cc(Nc2cc3[nH]c(-c4ccccn4)cc3cn2)cc(C(F)(F)F)c1` gave ALOX12 inh -28.6%.

Screening data deposited in PubChem BioAssay by National Center for Advancing Translational Sciences (NCATS).
